Compound activity (PubChem)
Compounds with a hit are over-represented: about 11% of the library has one in this group of screens.
HPGD block = HPGD (human) dehydrogenase inhibition; Potency, µM, without a hit: top-dose activity change, negative = inhibition, usual class: inhibitors; P15428; purified HPGD, NADH fluorescence kinetic, PGE2 substrate; 150,000 compounds, 4.3% hits; AID 894; further: potency means the concentration at half of the fitted maximal effect
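NADH formation kinetics: reaction with 30 uM PGE2 and 1 mM NAD+ (final), 20 nM enzyme, Tris-HCl pH 8 with Tween 20, after 15 min compound preincubation at room temperature. Fluorescence change, last versus first of five reads.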
PNC assembly inh = perinucleolar compartment assembly inhibition; activity change (PNC), negative = inhibition, % at 10 µM; 140,000 compounds, 3.1% hits; PC3M PTB-GFP, PNC prevalence imaging, 16 h; active compounds read low; AID 2417;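 active means readout at or below -70, meaning at least 70% loss of cells showing the perinucleolar compartment, a nuclear body marking cancer cells; inconclusive means readout between -30 and a set limit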;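 further: plate controls were DMSO wells for no effect and camptothecin positive control wells for full effect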
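Read-out is percentage of cells bearing a perinucleolar compartment, from automated 20x imaging of fixed, Hoechst-stained PC3M PTB-GFP cells. Cells were seeded 4 h, then exposed 16 h to compound (23 nl of library stock) in duplicate plates.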
ALDH1A1 block = inhibitors of human aldehyde dehydrogenase 1A1; 220,000 compounds, 7.3% hits; P00352; Purified ALDH1A1, NADH fluorescence, propionaldehyde substrate; Potency, µM (top dose mostly 75.3 µM), for the others: top-dose activity, negative = inhibition, hits mostly inhibitors;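 further: potency means the concentration at half of the fitted maximal effect; plate controls were no enzyme wells and a reference inhibitor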
Target sequence (P00352 whole entry, looked up): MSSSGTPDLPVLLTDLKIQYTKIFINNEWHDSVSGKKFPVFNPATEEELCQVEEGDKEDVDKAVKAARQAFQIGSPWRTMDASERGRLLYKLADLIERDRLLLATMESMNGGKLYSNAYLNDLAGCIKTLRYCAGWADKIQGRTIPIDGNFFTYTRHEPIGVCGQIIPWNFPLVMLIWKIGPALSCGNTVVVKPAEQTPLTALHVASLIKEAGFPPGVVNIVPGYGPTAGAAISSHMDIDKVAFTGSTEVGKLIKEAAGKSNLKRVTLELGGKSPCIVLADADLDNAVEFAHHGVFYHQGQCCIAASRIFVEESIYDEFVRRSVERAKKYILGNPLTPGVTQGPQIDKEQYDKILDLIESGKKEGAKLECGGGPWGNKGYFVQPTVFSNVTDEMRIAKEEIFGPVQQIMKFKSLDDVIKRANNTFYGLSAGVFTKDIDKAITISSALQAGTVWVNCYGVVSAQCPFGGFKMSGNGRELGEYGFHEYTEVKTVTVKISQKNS
* marks the source's active call; other numbers are inactive results; u = inconclusive; x = no result given; ! = not active in a repeat; [ ] = dose if it differs, or a comment. Unless noted, the call rests on the fitted dose curve; in most records, active means well fitted inhibition curve with a large enough effect (not every such curve was filed as active); inconclusive means small, poorly fitted or top-dose-only effect, or another doubt; inactive means no such curve, though single readings can be large or run the other way. Unless noted, on the % scale 0 is the no-effect control and ±100 the full control effect.

SMILES | HPGD block | PNC assembly inh | ALDH1A1 block
COc1cc(/C=C/[N+](=O)[O-])ccc1O | -24% | -84* | u
Cc1ccc(/C=C2/C(=O)NC(=O)N(CCc3ccc(F)cc3)C2=O)o1 | 3.5µM* | u | 5.6µM*
O=C(CCN1CCOCC1)NCC(=O)Nc1ccc(Br)cc1C(=O)c1ccccc1 | -11% | -8 | 5%
CCCCCCCC(=O)Cl | -9% | x | u
CN1Cc2ccccc2[C@@H]2c3cccc4[nH]cc(c34)C[C@H]21 | -27% | x | 16µM*!
O=C(c1cnccn1)N1CCC2(CC1)CN(Cc1ccncc1)C2 | 0% | x | -14%
COc1nc2ccccc2c(=O)n1-c1ccc(Cl)cc1 | -9% | -7 | 4%
N[C@@H](Cc1cc(I)c(O)c(I)c1)C(=O)O | -8% | -1 | 11µM*!
CCC(Cl)[N+](=O)[O-] (centres undefined) | 1% | x | u
CC1(C)S[C@H]2[C@@H](N)C(=O)N2[C@H]1C(=O)O | 1% | x | -5%
OC1/C(=C/c2ccc(F)cc2)N2CCC1CC2 (centres undefined) | 6% | -22 | 4%
O=C(c1cc2c(s1)-c1ccccc1OC2)N1CCC2(CC1)OCCO2 | u | -28 | u
CC(=O)Nc1ccccc1C(=O)OCC(=O)c1ccccc1Cl | -10% | -22 | -11%
CCN1C[C@]2(C)CC[C@H](OC)[C@]34C5C[C@@H]6CC[C@@](O)(C5C(=O)O6)C(C13)[C@@H](OC(=O)c1ccccc1)C24 | -4% | x | 3%
COc1cc(/C=C/C(=O)c2c(O)n(CCc3ccccc3)c(=O)[nH]c2=O)ccc1O | -28% | 12 | -5%
O=C(CCl)NN=C(c1ccccc1)c1ccccc1 | x | x | 0.013µM*
O=C1/C(=C\c2ccccc2)C[C@@]2(O)[C@H]3Cc4ccc(O)c5c4[C@@]2(CCN3CC2CC2)[C@@H]1O5 | -14% | x | -3%
c1ccc(NNc2ccccc2)cc1 | 4% | x | 10µM*
CN(C)C1C(=O)C(C(N)=O)=C(O)[C@@]2(O)C(=O)C3=C(O)c4c(O)cccc4[C@](C)(O)C3C(O)C12 (some centres undefined) | u | x | -7%
NCCc1cc(O)c(O)cc1O | -16% | x | -14%
CN1C(=O)C(=Cc2ccccc2OCCOc2ccc([N+](=O)[O-])cc2)C(=O)N(C)C1=O | x | x | 3.5µM*
COc1ccc(/C=C2/C(=O)NC(=S)N(C3CC3)C2=O)cc1CN1C(=O)c2ccccc2C1=O | 14µM* | -8 | 20µM*
CC(N)[C@@H](O)c1ccccc1 (some centres undefined) | -3% | x | 16%
CN1CCC(OC(=O)Cc2ccccc2)CC1 | x | x | 9%
C=C1C2C[C@]3(C4CC5[C@@]6(C)CC[C@H](O)[C@@]5(C3CC2=O)C4[N+]([O-])(CC)C6)[C@@H]1O (some centres undefined) | -3% | x | 6%
SMILES | HPGD block | PNC assembly inh | ALDH1A1 block
CC1(C)C(C(Cl)Cl)C2(Cl)C(Cl)C(Cl)C1(Cl)C2(Cl)Cl (centres undefined) | -2% | x | 0%
CN=C=O | -11% | x | -1%
CN1CC[C@@]2(CCCN(C(=O)Oc3ccccc3)C2)C1 | -5% | x | -3%
C[C@@H]1CC[C@H]2[C@@H](C)C(=O)O[C@@H]3OC4(C)CC[C@@H]1[C@]32OO4 | -8% | x | 25µM*
CC(=O)c1ccc(Oc2ccc(C(=O)c3ccc(C)c(C)c3)cc2[N+](=O)[O-])cc1 | 7.1µM* | u | 0.79µM*
CCOC(=O)C(O)(c1ccc(NC(=S)NC(=O)c2ccc(Cl)cc2Cl)c(C)c1)C(F)(F)F (centres undefined) | -23% | -15 | 18µM*
COc1ccc2c3c1O[C@H]1C(=O)CC[C@@]4(O)C(C2)N(CC2CC2)CCC314 (some centres undefined) | 3% | x | u
O=C(O)CSCC(=O)O | -8% | x | 1%[13.5 µM]
CC(=O)c1ccc(OC(NC(=O)c2ccco2)C(Cl)(Cl)Cl)cc1 (centres undefined) | 25µM* | 52 | u
C[CH2][Hg][S]c1ccccc1C(=O)O | 0.28µM* | x | 0.18µM*
N#CC(C#N)=Cc1cccnc1 | x | x | 3.2µM*
CC(C)(O)C1O[C@H]2CC[C@@]3(C)[C@@](O)(CC[C@H]4Cc5c([nH]c6ccccc56)[C@@]43C)C2=CC1=O (some centres undefined) | x | x | -7%
O=C(O)c1cccc(Cl)c1 | -7% | x | 11%
CC(C)COC(=O)c1ccccc1C(=O)OCC(C)C | -9% | x | u
COc1ccc(Cn2c(O)c(C=NCCN3CCOCC3)c(=O)[nH]c2=O)cc1 | x | 34 | u
O=C(Nc1cccc(F)c1)N1CC2(CCN(C(=O)Oc3ccccc3)CC2)C1 | -7% | x | -9%
COC(=O)c1ccc(-c2nc(-c3ccc(Br)o3)no2)cc1 | -14% | u | u
COc1ccccc1-n1c(O)c(C=NCc2ccc3c(c2)OCO3)c(=O)[nH]c1=O | -24% | -107* | -10%
Clc1ccc(C(c2ccccc2Cl)C(Cl)(Cl)Cl)cc1 (centres undefined) | -6% | x | 22µM*
Cc1nc2cc([N+](=O)[O-])ccc2c(=O)n1-c1ccccc1[N+](=O)[O-] | x | x | 32µM*
CC(C)n1c(=O)c(C=Nc2ccc(Cl)cc2)c(O)n(Cc2ccco2)c1=O | u | -16 | u
Oc1ccccc1O | 18µM* | x | 14µM*
COC1=C[C@H]2[C@H]3Cc4ccc(OC)c(O)c4[C@@]2(CCN3C)CC1=O | -16% | x | 3%
O=[N+]([O-])c1ccc(-c2ccc(C=Nc3cccc4ccccc34)o2)cc1 | u | 5 | u
C=CCc1c(C)nc(C)nc1N/N=C/c1ccc(N(C)C)cc1 | u | 46 | u
SMILES | HPGD block | PNC assembly inh | ALDH1A1 block
COc1cc2c3cc1Oc1cc(ccc1O)C[C@@H]1c4c(cc(OC)c(O)c4Oc4cccc(c4)C[C@H]3N(C)CC2)CC[N+]1(C)C | -4% | x | -1%[20.9 µM]
CNCC/C=C/c1cccnc1 | x | x | 1%
C=CCn1c(O)c(N=Nc2c(C)n(C)n(-c3ccccc3)c2=O)c(=O)[nH]c1=S | -23% | -7 | u
CC1C(=O)OC2CCN3CC=C(COC(=O)[C@](C)(O)[C@]1(C)O)C23 (some centres undefined) | -1% | x | 11%
COc1ccc2c(c1)CC1(CN2C)C(=O)NC(=O)N(CCc2ccccc2)C1=O (centres undefined) | -2% | -5 | u
Cc1ccc(N2C(=O)/C(=C/N3CCN(C(=O)c4ccco4)CC3)C(=O)NC2=S)cc1C | -13% | 12 | u
Cc1ccc(CC2C(=O)N(C)C(=O)N(C)C2=O)s1 | u | u | 20µM*
Cc1ccc(NC(=S)NCC2CCCO2)cc1 (centres undefined) | 25µM* | -30 | -13%
CCOC(=O)C1CCN(/C=C2/C(=O)NC(=O)N(c3ccc(OCC)cc3)C2=O)CC1 | -5% | u | -1%
